Assay results published in PubChem BioAssay (NCI).
Compounds without any hit were thinned out: in the full panel of roughly 83,000, 20% have a hit.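 The test compound was applied at a single concentration to cells in 96-well plates for 48 hours, and percent growth was recorded.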 Calls of active or inactive are those of the source. How the source made its calls: active means growth percent below 10; inactive means the rest.

Assays:
Experiment in all cases: NCI-60 one-dose screen, 48 h (100 = growth as untreated, 0 = no growth, -100 = all killed)
Conditions in all cases: 10 µM unless noted
T-47D breast = tested on: T-47D breast
BT-549 breast = tested on: BT-549 breast
MDA-MB-435 melanoma = tested on: MDA-MB-435 melanoma
SW-620 colon = tested on: SW-620 colon
MCF7 breast = tested on: MCF7 breast
HCT-116 colon = tested on: HCT-116 colon
HCC-2998 colon = tested on: HCC-2998 colon
KM12 colon = tested on: KM12 colon

Measured: growth

CCCC[C@@H](C=O)NC(=O)[C@H](CC(C)C)NC(=O)[C@H](CC(C)C)NC(=O)OCc1ccccc1
active: T-47D breast -42.7% | BT-549 breast -70.3% | MDA-MB-435 melanoma -4.11% | SW-620 colon -34.6% | MCF7 breast 0.513% | HCT-116 colon -58.5% | HCC-2998 colon -74.1% | KM12 colon -51.4%

Cc1cccc(C[C@H](NC(=O)Nc2ccc(Cl)cc2F)C(=O)N[C@@H]2C(=O)N3C[C@H](O)C[C@H]3C(=O)N3CCN(C)C[C@H]3C(=O)N[C@@H](C)C(=O)N3C[C@H](C)C[C@H]3C(=O)O[C@H]2C)c1
active: HCT-116 colon 9.83%
inactive: T-47D breast 21.5% | BT-549 breast 17.2% | MDA-MB-435 melanoma 22.1% | SW-620 colon 42.4% | MCF7 breast 23% | HCC-2998 colon 34.5% | KM12 colon 40.5%

CCOC(=O)c1cnc2ccc(Br)cc2c1Nc1cccc(S(N)(=O)=O)c1
inactive: T-47D breast 81.4% | BT-549 breast 96.3% | MDA-MB-435 melanoma 101% | SW-620 colon 99.2% | MCF7 breast 93.8% | HCT-116 colon 85.6% | HCC-2998 colon 115% | KM12 colon 96%

CCN(CC)c1ccc2cc(C(Nc3ccc(Cl)cc3)c3nnnn3C(C)(C)C)c(=O)oc2c1 (centres undefined)
inactive: T-47D breast 71.7% | BT-549 breast 103% | MDA-MB-435 melanoma 87.8% | SW-620 colon 100% | MCF7 breast 74.2% | HCT-116 colon 92% | HCC-2998 colon 105% | KM12 colon 88.7%

CN(C)c1ccc(-c2ccc(-c3ccc(C(=N)N)cc3)s2)cc1
active: T-47D breast -50.8% | MDA-MB-435 melanoma -77.6% | SW-620 colon -54.9% | MCF7 breast -55.3% | HCT-116 colon -45.3% | HCC-2998 colon -74.2% | KM12 colon -73%
inactive: BT-549 breast 96.2%

C=C(C)[C@@H]1CC[C@]2(C(=O)OC)CC[C@]3(C)[C@H](CC[C@@H]4[C@@](C)(CCc5nn[nH]n5)[C@H](C(=C)C)CC[C@]43C)[C@@H]12
active: T-47D breast -5.51% [100 µM] | BT-549 breast -12.1% [100 µM] | MDA-MB-435 melanoma -54% [100 µM] | SW-620 colon -19.6% [100 µM] | MCF7 breast 5.06% [100 µM] | HCT-116 colon -21.5% [100 µM] | HCC-2998 colon -53.5% [100 µM] | KM12 colon -43.7% [100 µM]

COc1cc(C)cc2oc3oc(=O)c(C(=O)c4cc5cc(Br)ccc5o4)cc3c(=O)c12
inactive: T-47D breast 107% | BT-549 breast 100% | MDA-MB-435 melanoma 104% | SW-620 colon 101% | MCF7 breast 101% | HCT-116 colon 99.7% | HCC-2998 colon 110% | KM12 colon 107%

O=c1[nH]c(CN2CCN(c3cccc(Cl)c3)CC2)nc2cc(Cl)ccc12
inactive: T-47D breast 75.9% | BT-549 breast 110% | MDA-MB-435 melanoma 103% | SW-620 colon 99.2% | MCF7 breast 86.2% | HCT-116 colon 92.4% | HCC-2998 colon 96.2% | KM12 colon 99%

COc1ccc(/C=C/C(=C/c2c(O)[nH]c3cc(Br)ccc23)N=O)cc1
inactive: T-47D breast 103% | BT-549 breast 106% | MDA-MB-435 melanoma 108% | SW-620 colon 113% | MCF7 breast 104% | HCT-116 colon 99.7% | HCC-2998 colon 121% | KM12 colon 97.1%

COc1ccc(-c2c(C)nn3c(NCCN4CCOCC4)cc(C)nc23)cc1OC
inactive: T-47D breast 88.2% | BT-549 breast 93.3% | MDA-MB-435 melanoma 101% | SW-620 colon 99.4% | MCF7 breast 95.3% | HCT-116 colon 90% | HCC-2998 colon 104% | KM12 colon 107%

CC1(C)NCCC[C@]2(C)[C@H]3C=CC4=C5C[C@](C)(CO)CC[C@]5(C)CC[C@@]4(C)[C@]3(C)CC[C@@H]12
active: T-47D breast -63.9% [100 µM] | BT-549 breast -87.9% [100 µM] | MDA-MB-435 melanoma -95.6% [100 µM] | SW-620 colon -80.7% [100 µM] | MCF7 breast -70.7% [100 µM] | HCT-116 colon -77.4% [100 µM] | HCC-2998 colon -78.8% [100 µM] | KM12 colon -85.5% [100 µM]

Fc1ccc(NC(=S)c2ccccc2)cc1
inactive: T-47D breast 96.4% | BT-549 breast 90.3% | MDA-MB-435 melanoma 98% | SW-620 colon 102% | MCF7 breast 93.9% | HCT-116 colon 103% | HCC-2998 colon 116% | KM12 colon 100%

Nc1cc(NN=C(c2ccc(O)cc2)c2ccc(O)cc2)c([N+](=O)[O-])cc1[N+](=O)[O-]
inactive: BT-549 breast 102% | MDA-MB-435 melanoma 96.5% | SW-620 colon 101% | KM12 colon 71.5%
active: T-47D breast -55.9% | MCF7 breast -60.5% | HCT-116 colon -61.8% | HCC-2998 colon -97.6%
